In the supplement of paper PMC10849652:
Of roughly 7,900 targets only a part is listed; those with a hit were picked by preference. About 0.6% of all pairs of compound and target were hits. Unmarked numbers belong to inactive results.

Tests used:
Test in all cases: log2 fold change, soluble protein after heating vs DMSO (PISA); higher = thermal stabilisation; K562 cells, 10 uM, 30 min; active = over 0.2 and 3.5 SD of the protein, either way, in both replicates (recomputed)
[1] = compound: C1COCCN1CCN2C3=CC=CC=C3N=C2NC(=O)C4=CC(=CC=C4)[N+](=O)[O-] [IRAK-1-4 Inhibitor I]
Outline: (§1)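 Aliquots of K562 cells (2×10^6 cells/mL) treated with 10 μM compound for 30 min were heated for 3 min over 48°C-58°C. After pooling and extraction in PBS with 0.5% NP-40 at 4°C, soluble protein from a 21,000xg, 90 min spin was quantified by TMTpro 16plex LC-MS/MS with channel sums equalised. Thermal stability is expressed against control samples, from duplicates, as a log2 fold change.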

[2] = compound: C=CC(=O)N1CCC[C@@H](n2nc(-c3ccc(Oc4ccccc4)cc3)c3c(N)ncnc32)C1 [ibrutinib]
Outline: as §1

[3] = compound: CC(=O)c1cnc2ccc(-c3cc(Cl)c(O)c(Cl)c3)nc2c1N[C@H]1CC[C@H](CN(C)C)CC1
Outline: as §1

[4] = compound: CC(C)(C)Cn1c(N)nc2ccc(-c3[nH]c(C(C)(C)C)nc3-c3ccc(F)cc3)nc21 [ralimetinib]
Outline: as §1

[5] = compound: CC(C)(O)CC(=O)NCCn1ccc2ncnc(Nc3ccc(Oc4cccc(C(F)(F)F)c4)c(Cl)c3)c21
Outline: as §1

[6] = compound: CC(C)C1=C2N=C(C=C(N2N=C1)NCC3=CC=CC=C3)NCCCCCCN
Outline: as §1

[7] = compound: CC(C)C[C@@H](C=O)NC(=O)[C@H](CC(C)C)NC(=O)[C@H](CC(C)C)NC(=O)OCc1ccccc1
Outline: as §1

[8] = compound: CC(C)N(C[C@H]1O[C@@H](n2cnc3c(N)ncnc32)[C@H](O)[C@@H]1O)[C@H]1C[C@@H](CCc2nc3cc(C(C)(C)C)ccc3[nH]2)C1 [pinometostat]
Outline: as §1

[9] = compound: CC1=C(C(CC(=O)N1)C2=CC=C(C=C2)C(F)(F)F)C(=O)NC3=C(C=C4C(=C3)C=NN4)F
Outline: as §1

[10] = compound: CC1=C(C2=C(C=C1)C(=O)C3=CC=CC=C3N2CCCN)C
Outline: as §1

ATP23 (UniProt Q9Y6H3)
UniProt Q9Y6H3, sequence (Q9Y6H3 whole entry, looked up): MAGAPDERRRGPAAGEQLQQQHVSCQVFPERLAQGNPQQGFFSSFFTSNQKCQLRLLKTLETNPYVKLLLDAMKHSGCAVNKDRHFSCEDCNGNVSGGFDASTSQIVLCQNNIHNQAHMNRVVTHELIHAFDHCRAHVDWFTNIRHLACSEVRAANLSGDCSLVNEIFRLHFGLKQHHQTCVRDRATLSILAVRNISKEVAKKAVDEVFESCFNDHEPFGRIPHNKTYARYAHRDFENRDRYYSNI
log2 fold change [1]: 0.091
log2 fold change [2]: -0.009
log2 fold change [3]: -0.004
log2 fold change [4]: -0.043
log2 fold change [5]: 0.02
log2 fold change [6]: -0.136
log2 fold change [7]: 0.025
log2 fold change [8]: -0.014
log2 fold change [9]: 0.011
log2 fold change [10]: -0.01

BLVRB (UniProt P30043)
UniProt P30043, sequence (P30043 whole entry, looked up): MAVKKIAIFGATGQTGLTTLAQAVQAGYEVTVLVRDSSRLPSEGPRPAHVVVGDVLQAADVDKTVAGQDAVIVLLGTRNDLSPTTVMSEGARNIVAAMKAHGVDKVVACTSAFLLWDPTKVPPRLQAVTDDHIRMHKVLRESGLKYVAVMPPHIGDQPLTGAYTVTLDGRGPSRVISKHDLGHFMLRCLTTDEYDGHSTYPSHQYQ
log2 fold change [1]: 0.075
log2 fold change [2]: 0.037
log2 fold change [3]: 0.154
log2 fold change [4]: 0.056
log2 fold change [5]: -0.019
log2 fold change [6]: -0.048
log2 fold change [7]: -0.037
log2 fold change [8]: -0.005
log2 fold change [9]: -0.046
log2 fold change [10]: 0.059

ATP1A4 (UniProt Q13733)
log2 fold change [1]: 0.002
log2 fold change [2]: -0.013
log2 fold change [3]: 0.032
log2 fold change [4]: -0.025
log2 fold change [5]: -0.025
log2 fold change [6]: 0.121
log2 fold change [7]: -0.033
log2 fold change [8]: -0.017
log2 fold change [9]: 0.016
log2 fold change [10]: 0.03

AGPAT1 (UniProt Q99943)
log2 fold change [1]: 0
log2 fold change [2]: -0.083
log2 fold change [3]: -0.051
log2 fold change [4]: 0.012
log2 fold change [5]: -0.109
log2 fold change [6]: 0.06
log2 fold change [7]: -0.005
log2 fold change [8]: 0.02
log2 fold change [9]: -0.006
log2 fold change [10]: -0.017

AP2M1 (UniProt Q96CW1)
log2 fold change [1]: -0.049
log2 fold change [2]: 0.043
log2 fold change [3]: -0.043
log2 fold change [4]: 0.036
log2 fold change [5]: 0.022
log2 fold change [6]: 0.045
log2 fold change [7]: 0.011
log2 fold change [8]: 0.026
log2 fold change [9]: 0.011
log2 fold change [10]: 0.079

ACSF3 (UniProt Q4G176)
UniProt Q4G176, sequence (Q4G176 whole entry, looked up): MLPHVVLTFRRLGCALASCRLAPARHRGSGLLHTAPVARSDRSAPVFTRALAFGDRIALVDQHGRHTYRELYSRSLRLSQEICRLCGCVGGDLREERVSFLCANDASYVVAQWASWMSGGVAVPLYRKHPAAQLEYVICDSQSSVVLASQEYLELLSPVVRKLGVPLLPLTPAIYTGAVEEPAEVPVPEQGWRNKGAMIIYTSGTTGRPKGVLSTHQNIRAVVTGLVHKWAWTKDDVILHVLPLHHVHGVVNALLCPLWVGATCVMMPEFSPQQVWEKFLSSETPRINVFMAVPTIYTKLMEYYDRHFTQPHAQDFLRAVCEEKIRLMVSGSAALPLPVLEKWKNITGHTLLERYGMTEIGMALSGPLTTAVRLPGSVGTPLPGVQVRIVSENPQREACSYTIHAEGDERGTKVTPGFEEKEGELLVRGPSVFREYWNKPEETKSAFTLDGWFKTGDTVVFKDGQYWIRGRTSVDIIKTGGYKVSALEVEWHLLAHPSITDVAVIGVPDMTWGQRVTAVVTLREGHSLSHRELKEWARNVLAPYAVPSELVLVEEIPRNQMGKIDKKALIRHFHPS
log2 fold change [1]: 0.05
log2 fold change [2]: -0.088
log2 fold change [3]: -0.129
log2 fold change [4]: -0.004
log2 fold change [5]: -0.063
log2 fold change [6]: -0.138
log2 fold change [7]: 0.077
log2 fold change [8]: 0.011
log2 fold change [9]: -0.061
log2 fold change [10]: 0.023

ACSL3 (UniProt O95573)
log2 fold change [1]: 0
log2 fold change [2]: -0.001
log2 fold change [3]: -0.035
log2 fold change [4]: -0.009
log2 fold change [5]: -0.086
log2 fold change [6]: -0.025
log2 fold change [7]: -0.009
log2 fold change [8]: -0.004
log2 fold change [9]: 0.023
log2 fold change [10]: 0.035

AUP1 (UniProt Q9Y679)
log2 fold change [1]: 0.035
log2 fold change [2]: -0.026
log2 fold change [3]: 0.003
log2 fold change [4]: 0.007
log2 fold change [5]: -0.164
log2 fold change [6]: -0.482 (active)
log2 fold change [7]: -0.033
log2 fold change [8]: 0.011
log2 fold change [9]: -0.036
log2 fold change [10]: 0.08

BST2 (UniProt Q10589)
UniProt Q10589, sequence (Q10589 whole entry, looked up): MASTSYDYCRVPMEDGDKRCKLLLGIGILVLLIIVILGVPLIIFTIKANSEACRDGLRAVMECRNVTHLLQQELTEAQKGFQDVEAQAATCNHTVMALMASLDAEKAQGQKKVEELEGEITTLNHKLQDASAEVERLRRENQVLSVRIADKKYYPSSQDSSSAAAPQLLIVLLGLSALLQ
log2 fold change [1]: -0.004
log2 fold change [2]: 0
log2 fold change [3]: -0.109
log2 fold change [4]: 0.033
log2 fold change [5]: 0.025
log2 fold change [6]: -0.108
log2 fold change [7]: 0.12
log2 fold change [8]: -0.006
log2 fold change [9]: 0.026
log2 fold change [10]: 0.017

BLOC1S3 (UniProt Q6QNY0)
UniProt Q6QNY0, sequence (Q6QNY0 whole entry, looked up): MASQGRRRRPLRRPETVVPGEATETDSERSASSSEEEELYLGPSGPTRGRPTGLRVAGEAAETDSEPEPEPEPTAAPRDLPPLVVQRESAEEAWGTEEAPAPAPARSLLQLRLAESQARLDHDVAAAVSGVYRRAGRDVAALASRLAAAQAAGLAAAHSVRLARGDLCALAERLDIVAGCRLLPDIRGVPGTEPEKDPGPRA
log2 fold change [1]: 0.018
log2 fold change [2]: -0.037
log2 fold change [3]: 0.427 (active)
log2 fold change [4]: -0.033
log2 fold change [5]: -0.058
log2 fold change [6]: 0.005
log2 fold change [7]: -0.045
log2 fold change [8]: -0.041
log2 fold change [9]: -0.01
log2 fold change [10]: 0.076

AGPAT3 isoform 3 (UniProt Q9NRZ7)
log2 fold change [1]: 0.012
log2 fold change [2]: 0
log2 fold change [3]: -0.024
log2 fold change [4]: -0.02
log2 fold change [5]: -0.001
log2 fold change [6]: -0.071
log2 fold change [7]: -0.001
log2 fold change [8]: 0.034
log2 fold change [9]: -0.011
log2 fold change [10]: 0.03

ATAD3A isoform 2 (UniProt Q9NVI7)
log2 fold change [1]: -0.005
log2 fold change [2]: 0.08
log2 fold change [3]: -0.075
log2 fold change [4]: 0.009
log2 fold change [5]: -0.023
log2 fold change [6]: -0.468 (active)
log2 fold change [7]: 0.075
log2 fold change [8]: 0.082
log2 fold change [9]: 0
log2 fold change [10]: 0.096

ACP1 isoform 2 (UniProt P24666)
UniProt P24666, sequence (P24666 whole entry, looked up): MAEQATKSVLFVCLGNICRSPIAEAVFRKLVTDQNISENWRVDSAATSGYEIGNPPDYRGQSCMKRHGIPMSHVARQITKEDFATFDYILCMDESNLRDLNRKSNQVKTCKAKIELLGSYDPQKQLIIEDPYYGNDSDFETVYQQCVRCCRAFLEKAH
log2 fold change [1]: -0.082
log2 fold change [2]: -0.028
log2 fold change [3]: -0.013
log2 fold change [4]: 0.009
log2 fold change [5]: -0.264 (active)
log2 fold change [6]: -0.109
log2 fold change [7]: -0.039
log2 fold change [8]: 0.073
log2 fold change [9]: -0.061
log2 fold change [10]: -0.296 (active)

ATP5IF1 (UniProt Q9UII2)
UniProt Q9UII2, sequence (Q9UII2 whole entry, looked up): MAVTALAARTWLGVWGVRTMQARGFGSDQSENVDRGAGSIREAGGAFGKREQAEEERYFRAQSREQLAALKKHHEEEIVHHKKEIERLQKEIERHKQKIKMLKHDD
log2 fold change [1]: 0.121
log2 fold change [2]: 0.012
log2 fold change [3]: 0.018
log2 fold change [4]: -0.1
log2 fold change [5]: 0.099
log2 fold change [6]: 0.056
log2 fold change [7]: -0.048
log2 fold change [8]: -0.06
log2 fold change [9]: 0.009
log2 fold change [10]: -0.006

BRIP1 (UniProt Q9BX63)
log2 fold change [1]: 0.017
log2 fold change [2]: 0.12
log2 fold change [3]: -0.073
log2 fold change [4]: 0.006
log2 fold change [5]: 0.039
log2 fold change [6]: -0.036
log2 fold change [7]: -0.064
log2 fold change [8]: 0.084
log2 fold change [9]: -0.01
log2 fold change [10]: 0.333 (active)

AGO1 (UniProt Q9UL18)
log2 fold change [1]: 0.02
log2 fold change [2]: 0.05
log2 fold change [3]: 0.019
log2 fold change [4]: -0.023
log2 fold change [5]: -0.001
log2 fold change [6]: -0.01
log2 fold change [7]: 0.07
log2 fold change [8]: 0.061
log2 fold change [9]: 0.144
log2 fold change [10]: 0.076

ATP1A1 (UniProt P05023)
log2 fold change [1]: 0.071
log2 fold change [2]: 0.03
log2 fold change [3]: 0.007
log2 fold change [4]: -0.029
log2 fold change [5]: -0.006
log2 fold change [6]: 0.182
log2 fold change [7]: -0.002
log2 fold change [8]: -0.006
log2 fold change [9]: 0.001
log2 fold change [10]: 0.009

AKT2 (UniProt P31751)
UniProt P31751, sequence (P31751 whole entry, looked up): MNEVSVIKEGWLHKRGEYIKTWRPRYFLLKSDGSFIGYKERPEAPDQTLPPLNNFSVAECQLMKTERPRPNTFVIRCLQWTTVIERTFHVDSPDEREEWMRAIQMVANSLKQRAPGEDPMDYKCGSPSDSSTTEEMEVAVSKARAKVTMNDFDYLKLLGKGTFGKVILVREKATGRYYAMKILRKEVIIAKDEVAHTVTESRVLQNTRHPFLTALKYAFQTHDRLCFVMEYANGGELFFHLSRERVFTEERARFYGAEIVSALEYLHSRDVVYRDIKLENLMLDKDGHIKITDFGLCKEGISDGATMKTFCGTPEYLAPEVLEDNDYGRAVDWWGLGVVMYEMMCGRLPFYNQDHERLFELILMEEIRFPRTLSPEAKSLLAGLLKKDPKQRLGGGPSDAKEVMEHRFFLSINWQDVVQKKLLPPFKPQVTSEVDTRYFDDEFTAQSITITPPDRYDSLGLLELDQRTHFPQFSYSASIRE
log2 fold change [1]: -0.013
log2 fold change [2]: -0.033
log2 fold change [3]: -0.039
log2 fold change [4]: -0.015
log2 fold change [5]: -0.027
log2 fold change [6]: -0.179
log2 fold change [7]: 0
log2 fold change [8]: -0.016
log2 fold change [9]: 0.023
log2 fold change [10]: -0.011

BRIX1 (UniProt Q8TDN6)
log2 fold change [1]: -0.1
log2 fold change [2]: -0.011
log2 fold change [3]: 0.021
log2 fold change [4]: 0.133
log2 fold change [5]: 0.091
log2 fold change [6]: 0.137
log2 fold change [7]: 0.041
log2 fold change [8]: 0.361
log2 fold change [9]: -0.051
log2 fold change [10]: -1.43 (active)

ATF7 isoform 6 (UniProt P17544)
UniProt P17544, sequence (P17544 whole entry, looked up): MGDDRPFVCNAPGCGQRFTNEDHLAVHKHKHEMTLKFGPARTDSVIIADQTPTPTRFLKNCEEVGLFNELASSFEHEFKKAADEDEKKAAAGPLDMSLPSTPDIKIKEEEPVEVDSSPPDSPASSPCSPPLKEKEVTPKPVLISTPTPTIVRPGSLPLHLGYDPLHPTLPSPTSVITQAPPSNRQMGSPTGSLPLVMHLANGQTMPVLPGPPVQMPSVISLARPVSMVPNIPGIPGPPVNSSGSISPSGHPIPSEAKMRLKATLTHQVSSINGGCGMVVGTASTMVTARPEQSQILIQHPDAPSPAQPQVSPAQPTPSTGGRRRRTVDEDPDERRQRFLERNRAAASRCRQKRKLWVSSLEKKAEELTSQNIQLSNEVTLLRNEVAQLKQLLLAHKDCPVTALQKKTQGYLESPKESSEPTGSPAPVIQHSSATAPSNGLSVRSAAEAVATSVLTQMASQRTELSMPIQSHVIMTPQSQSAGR
log2 fold change [1]: -0.031
log2 fold change [2]: 0.199
log2 fold change [3]: 0.183
log2 fold change [4]: 0.089
log2 fold change [5]: -0.042
log2 fold change [6]: 0.138
log2 fold change [7]: -0.14
log2 fold change [8]: 0.019
log2 fold change [9]: -0.082
log2 fold change [10]: 0.22

ATP7B (UniProt P35670)
log2 fold change [1]: -0.022
log2 fold change [2]: -0.033
log2 fold change [3]: 0.077
log2 fold change [4]: 0.043
log2 fold change [5]: 0.003
log2 fold change [6]: 0.011
log2 fold change [7]: 0.015
log2 fold change [8]: 0.056
log2 fold change [9]: -0.124
log2 fold change [10]: 0.061

ARFRP1 (UniProt Q13795)
UniProt Q13795, sequence (Q13795 whole entry, looked up): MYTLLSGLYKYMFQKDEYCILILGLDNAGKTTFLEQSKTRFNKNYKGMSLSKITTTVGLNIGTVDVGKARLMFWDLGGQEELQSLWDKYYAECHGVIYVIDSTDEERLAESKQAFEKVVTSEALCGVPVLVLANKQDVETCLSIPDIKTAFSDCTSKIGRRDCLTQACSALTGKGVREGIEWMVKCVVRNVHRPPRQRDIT
log2 fold change [1]: -0.083
log2 fold change [2]: 0.031
log2 fold change [3]: 0.02
log2 fold change [4]: 0.004
log2 fold change [5]: -0.041
log2 fold change [6]: -0.028
log2 fold change [7]: -0.073
log2 fold change [8]: 0.017
log2 fold change [9]: -0.044
log2 fold change [10]: 0.075

BCCIP (UniProt Q9P287)
log2 fold change [1]: -0.025
log2 fold change [2]: -0.063
log2 fold change [3]: -0.06
log2 fold change [4]: -0.005
log2 fold change [5]: 0.002
log2 fold change [6]: 0.035
log2 fold change [7]: 0.015
log2 fold change [8]: 0.073
log2 fold change [9]: -0.041
log2 fold change [10]: 0.255 (active)

AKAP8L (UniProt Q9ULX6)
UniProt Q9ULX6, sequence (Q9ULX6 whole entry, looked up): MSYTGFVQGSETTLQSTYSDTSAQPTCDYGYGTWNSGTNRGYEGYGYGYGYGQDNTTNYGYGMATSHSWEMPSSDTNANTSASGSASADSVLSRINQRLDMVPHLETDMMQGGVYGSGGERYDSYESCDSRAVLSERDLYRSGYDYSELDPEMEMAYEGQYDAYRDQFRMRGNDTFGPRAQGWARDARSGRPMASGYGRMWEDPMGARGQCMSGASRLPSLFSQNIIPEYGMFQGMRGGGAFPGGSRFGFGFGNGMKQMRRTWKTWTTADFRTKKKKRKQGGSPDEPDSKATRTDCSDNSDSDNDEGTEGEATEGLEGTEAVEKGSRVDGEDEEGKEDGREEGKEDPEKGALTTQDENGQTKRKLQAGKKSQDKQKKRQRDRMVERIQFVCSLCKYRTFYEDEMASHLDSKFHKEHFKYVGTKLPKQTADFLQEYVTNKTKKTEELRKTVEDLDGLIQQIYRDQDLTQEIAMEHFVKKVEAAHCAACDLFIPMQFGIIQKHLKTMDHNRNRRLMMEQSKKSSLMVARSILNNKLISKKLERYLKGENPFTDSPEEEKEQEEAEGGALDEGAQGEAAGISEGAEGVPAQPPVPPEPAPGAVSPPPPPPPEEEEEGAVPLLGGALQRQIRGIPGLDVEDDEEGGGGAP
log2 fold change [1]: -0.076
log2 fold change [2]: -0.001
log2 fold change [3]: -0.128
log2 fold change [4]: 0.091
log2 fold change [5]: -0.091
log2 fold change [6]: -0.299
log2 fold change [7]: 0.106
log2 fold change [8]: -0.018
log2 fold change [9]: 0.024
log2 fold change [10]: -0.34

ATAD1 (UniProt Q8NBU5)
UniProt Q8NBU5, sequence (Q8NBU5 whole entry, looked up): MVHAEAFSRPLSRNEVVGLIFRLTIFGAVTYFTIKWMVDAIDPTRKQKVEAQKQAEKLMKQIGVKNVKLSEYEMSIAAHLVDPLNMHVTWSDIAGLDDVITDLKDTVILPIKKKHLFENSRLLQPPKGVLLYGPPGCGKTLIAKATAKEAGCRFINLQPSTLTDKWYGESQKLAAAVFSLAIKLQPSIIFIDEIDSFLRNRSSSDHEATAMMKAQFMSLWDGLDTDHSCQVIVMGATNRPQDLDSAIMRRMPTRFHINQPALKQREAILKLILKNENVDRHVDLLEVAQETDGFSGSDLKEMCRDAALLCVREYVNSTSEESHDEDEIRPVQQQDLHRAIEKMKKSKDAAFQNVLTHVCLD
log2 fold change [1]: -0.007
log2 fold change [2]: 0.011
log2 fold change [3]: -0.081
log2 fold change [4]: 0.238 (active)
log2 fold change [5]: -0.083
log2 fold change [6]: -0.077
log2 fold change [7]: 0.038
log2 fold change [8]: 0.041
log2 fold change [9]: -0.083
log2 fold change [10]: 0.054

ACIN1 (UniProt Q9UKV3)
log2 fold change [1]: -0.052
log2 fold change [2]: 0.004
log2 fold change [3]: -0.155
log2 fold change [4]: 0.063
log2 fold change [5]: 0.043
log2 fold change [6]: -0.022
log2 fold change [7]: -0.026
log2 fold change [8]: -0.006
log2 fold change [9]: -0.017
log2 fold change [10]: -0.369 (active)

AP2B1 isoform 2 (UniProt P63010)
UniProt P63010, sequence (P63010 whole entry, looked up): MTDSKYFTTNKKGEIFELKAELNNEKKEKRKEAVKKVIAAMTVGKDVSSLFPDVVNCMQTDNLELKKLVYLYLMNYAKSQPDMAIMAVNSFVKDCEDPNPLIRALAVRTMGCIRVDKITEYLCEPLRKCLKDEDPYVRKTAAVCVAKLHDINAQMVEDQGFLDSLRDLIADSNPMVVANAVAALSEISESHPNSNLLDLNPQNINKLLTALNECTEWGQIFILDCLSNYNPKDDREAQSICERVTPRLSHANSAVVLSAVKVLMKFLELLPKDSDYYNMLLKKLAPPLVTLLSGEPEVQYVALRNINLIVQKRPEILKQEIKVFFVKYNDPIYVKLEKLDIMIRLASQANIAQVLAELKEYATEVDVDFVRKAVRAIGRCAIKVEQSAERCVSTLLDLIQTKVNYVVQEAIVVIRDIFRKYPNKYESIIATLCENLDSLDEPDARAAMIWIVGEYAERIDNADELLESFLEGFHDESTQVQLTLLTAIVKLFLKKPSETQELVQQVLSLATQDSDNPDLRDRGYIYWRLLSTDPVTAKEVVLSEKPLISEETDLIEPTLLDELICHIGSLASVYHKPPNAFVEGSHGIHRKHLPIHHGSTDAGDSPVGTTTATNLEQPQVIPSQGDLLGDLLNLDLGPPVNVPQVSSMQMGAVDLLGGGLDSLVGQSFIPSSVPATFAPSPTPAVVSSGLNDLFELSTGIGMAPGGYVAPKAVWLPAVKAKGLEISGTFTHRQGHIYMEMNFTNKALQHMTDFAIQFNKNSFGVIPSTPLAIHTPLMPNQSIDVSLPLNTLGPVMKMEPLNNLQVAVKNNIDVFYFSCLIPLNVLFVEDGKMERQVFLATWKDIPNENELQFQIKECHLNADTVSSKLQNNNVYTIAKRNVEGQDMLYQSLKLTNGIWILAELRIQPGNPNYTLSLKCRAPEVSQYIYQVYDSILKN
log2 fold change [1]: -0.002
log2 fold change [2]: 0.025
log2 fold change [3]: -0.034
log2 fold change [4]: 0
log2 fold change [5]: 0.008
log2 fold change [6]: 0.029
log2 fold change [7]: 0.005
log2 fold change [8]: 0.011
log2 fold change [9]: 0.027
log2 fold change [10]: 0.035

BZW1 isoform 3 (UniProt Q7L1Q6)
log2 fold change [1]: -0.118
log2 fold change [2]: -0.123
log2 fold change [3]: 0.005
log2 fold change [4]: 0.049
log2 fold change [5]: -0.296
log2 fold change [6]: -0.422 (active)
log2 fold change [7]: 0.007
log2 fold change [8]: 0.123
log2 fold change [9]: 0.006
log2 fold change [10]: 0.068

ABCC5 (UniProt O15440)
log2 fold change [1]: -0.035
log2 fold change [2]: -0.082
log2 fold change [3]: 0
log2 fold change [4]: 0.001
log2 fold change [5]: -0.121
log2 fold change [6]: 0.119
log2 fold change [7]: 0.046
log2 fold change [8]: 0.086
log2 fold change [9]: 0.038
log2 fold change [10]: 0.116
